Data reported in PubChem BioAssay AID689 (Sanford-Burnham Center for Chemical Genomics, 2007).
The whole screen tested about 62,000 compounds, of which about 80 (0.1%) were called active. The rule behind the calls is not given here. Not all results are given here. Potency and affinity values are given separately.

molecular target: Ephrin type-A receptor 4 (Mus musculus) (UniProt Q03137); assay: inhibitors of EphA4 binding to KYL peptide, primary screen, biochemical, colorimetric, mouse EphA4 (AID 689); settings: EphA4-AP binding to KYL peptide, pNPP A405, at 10 µM, active compounds read high
Sequence (Q03137 whole entry, looked up): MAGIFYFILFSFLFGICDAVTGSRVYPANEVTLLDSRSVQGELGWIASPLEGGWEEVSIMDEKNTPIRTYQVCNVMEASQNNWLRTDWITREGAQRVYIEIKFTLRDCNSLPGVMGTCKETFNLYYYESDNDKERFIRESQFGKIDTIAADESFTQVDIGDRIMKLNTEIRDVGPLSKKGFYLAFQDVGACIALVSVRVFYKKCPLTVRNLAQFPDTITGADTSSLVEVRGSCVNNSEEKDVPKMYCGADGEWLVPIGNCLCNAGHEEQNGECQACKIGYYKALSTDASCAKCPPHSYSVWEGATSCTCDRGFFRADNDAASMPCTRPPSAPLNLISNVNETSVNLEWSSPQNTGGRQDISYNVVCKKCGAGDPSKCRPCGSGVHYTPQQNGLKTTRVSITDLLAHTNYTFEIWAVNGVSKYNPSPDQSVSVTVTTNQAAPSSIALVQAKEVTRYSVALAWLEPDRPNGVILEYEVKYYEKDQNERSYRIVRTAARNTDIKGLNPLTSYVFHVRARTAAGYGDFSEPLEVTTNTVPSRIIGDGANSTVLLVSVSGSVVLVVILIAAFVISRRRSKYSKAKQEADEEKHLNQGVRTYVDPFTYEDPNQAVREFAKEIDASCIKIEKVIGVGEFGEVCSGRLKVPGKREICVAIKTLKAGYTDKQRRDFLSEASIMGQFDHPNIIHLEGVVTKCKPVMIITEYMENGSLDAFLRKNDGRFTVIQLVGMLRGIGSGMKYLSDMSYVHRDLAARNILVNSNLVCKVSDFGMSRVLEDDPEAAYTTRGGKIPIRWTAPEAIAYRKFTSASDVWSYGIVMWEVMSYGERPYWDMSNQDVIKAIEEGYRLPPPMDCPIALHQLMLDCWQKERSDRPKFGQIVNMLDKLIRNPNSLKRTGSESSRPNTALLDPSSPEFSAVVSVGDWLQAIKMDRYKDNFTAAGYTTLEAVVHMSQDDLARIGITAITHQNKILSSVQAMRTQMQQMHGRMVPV

inhibition, inactive:
CCOC(=O)C1CCCN(C(=O)COc2ccccc2O)C1 (stereo unspecified) -0.6%, COCCN(Cc1cc2cc3c(cc2nc1Cl)OCO3)C(=O)Nc1ccccc1OC -13.8%, CCN(CC)CCCN(Cc1cc2cc3c(cc2[nH]c1=O)OCCO3)C(=O)Nc1ccc(F)cc1 9.2%, Cc1ccc(-n2ncnc2-c2cccc(Cl)c2)cc1Cl 0.3% [this sample at 5 µg/mL], COc1ccccc1-c1c(C(F)(F)F)oc2c(CN3CCCC3)c(O)ccc2c1=O -1.3% [this sample at 5 µg/mL], CCCSC1=N/C(=C\c2ccsc2)C(=O)S1 -0.1%, O=C1SC(c2ccccc2)=N/C1=C/c1ccco1 -12.4%, COc1ccc(-c2nnc3n2N=C(C)CS3)cc1OC -3.7%, N#CC(C(=O)OC1CCCCC1)c1nc2ccccc2nc1N1CCOCC1 (stereo unspecified) -17.3%, COCCOC(=O)C(C#N)c1nc2ccccc2nc1N1CCCC1 (stereo unspecified) 20.7%, CC1CCN(c2nc3ccccc3nc2C(C#N)C(=O)OC2CCCCC2)CC1 (stereo unspecified) 42.2%, CCC(CC)COC(=O)C(C#N)c1nc2ccccc2nc1N1CCOCC1 (stereo unspecified) 48.9%, C=CCN1C(=O)[C@]2(c3ccccc31)C1CCCC=C1C(C#N)=C(N)C2(C#N)C#N (stereo partly specified) -6.6%, CC(=O)Nc1ccc(S(=O)(=O)N2CCN(C34CC5CC(CC(C5)C3)C4)CC2)cc1 -1.8%, COc1ccc(C(CC(=O)Nc2ccc(F)cc2)c2ccccc2)cc1 (stereo unspecified) -16.8%, O=C(CSc1nnc(-c2ccc(S(=O)(=O)N3CCOCC3)cc2)o1)c1ccccc1F -15.3%, CCOC(=O)c1c(NC(C)=O)sc2c1CCCNC2=O 12.2%, CCCCC(=O)Nc1sc2c(c1C(=O)OCC)CCC(C=O)=C2Cl -6.4%, CC(C)OP(=O)(c1ccc(N(C)C)cc1)C(O)c1ccncc1 (stereo unspecified) -19.9%, COc1ccc(N2CCN(C(=O)c3csc4ccccc34)CC2)cc1 -8.7%, Cc1ccc(S(=O)(=O)N(Cc2ccccc2)c2ccccc2C(=O)NCc2ccc(Cl)cc2)cc1 22% [this sample at 5 µg/mL], COc1cc(C(=O)N2CCCN(c3nc4cc(C)ccc4cc3C#N)CC2)cc(OC)c1OC 1.5%, Cc1ccc2cc(C#N)c(N3CCCN(C(=O)C4CCCO4)CC3)nc2c1 (stereo unspecified) 2.7%, CCOc1ccc2oc(C)c(C(=O)OC(C)C)c2c1 -14.8% [this sample at 5 µg/mL], O=S(=O)(c1ccc(Cl)cc1)N1CCN(c2ccccn2)CC1 11% [this sample at 5 µg/mL], Cc1cc([N+](=O)[O-])nn1CC(=O)NNC(=S)Nc1ccc(Cl)cc1 -10.8%, COc1ccc(N2Cc3cccc(C(=O)N4CCOCC4)c3C2=O)cc1 7.2%, COc1ccc(N2Cc3cccc(C(=O)N4CCN(C(=O)c5ccco5)CC4)c3C2=O)cc1 11.2%, Cn1c(SCC(=O)N2CCOCC2)nc2cccnc21 2.2%, CCOC(=O)CSc1nnc(-c2ccc(Br)cc2)o1 5.7% [this sample at 5 µg/mL], O=C(OCc1ccccc1)Sc1nnc(-c2ccc(Br)cc2)o1 -5.7% [this sample at 5 µg/mL], Cc1cc2c(ccc3[nH]onc32)n1 16.7%, O=C1OC(c2ccccc2)=N/C1=C\N1CCCCC1 -17.4%, Cc1ccc(C2=N/C(=C\N3CCCCC3)C(=O)O2)cc1 -3.3%, CC1=NN(c2ccccc2)C(=O)/C1=C/c1cc2cc(C)ccc2nc1N1CCCCC1 5.3%, CN(C)/C(CN1CCOCC1)=C1\N=C(c2ccccc2)OC1=O -14%, CCn1c(SCC(=O)OC(C)C)nnc1-c1cccc(Cl)c1 -13.7%, C=CCNC(=O)c1ccc(N2C(=O)c3ccccc3C2=O)cc1 -9.3% [this sample at 5 µg/mL], CCOC(=O)N1CCN(C(=O)CSCc2nc(-c3ccccc3C)oc2C)CC1 7.2%, CCOc1ccc(N(CC(=O)Nc2ccc3c(c2)OCCO3)S(=O)(=O)c2c(C)noc2C)cc1 -0.5%, O=C(C/C=N\OCc1c(Cl)cccc1Cl)Oc1ccc(Cl)cc1Cl -11.4%, Nc1ccc(NC(=O)c2ccccc2)c2c1C(=O)c1ccccc1C2=O -5.6%, Nc1ccc2c(c1)C(=O)C(=O)c1ccccc1-2 -16.9%, CC1CN(CC(=O)N2CCc3[nH]c4ccccc4c3C2)CC(C)O1 (stereo unspecified) -14.2%, CC(N=c1ccccn1C(=O)Nc1ccc(Cl)cc1)c1ccco1 (stereo unspecified) 6.6%, CN(C)c1ccc(N=Cc2nc(-c3ccccc3)oc2O)cc1 -7.6%, Oc1oc(-c2ccccc2)nc1C=Nc1ccccc1 1%, COc1ccc(C2C(C(=O)OCC(=O)N3CCCCC3)CCC(=O)N2c2ccc(OC)cc2)cc1 (stereo unspecified) -9.6%, COc1cc(NC(=O)c2ccc(NS(=O)(=O)c3c(C)noc3C)cc2)cc(OC)c1 -7.5%, Cc1ccccc1NC(=O)CSc1nnc(-c2ccco2)c(-c2ccco2)n1 32.3%, O=C(CSc1nnc(-c2ccco2)c(-c2ccco2)n1)Nc1ccccc1 41.7%, CS(=O)(=O)N1CCN(Cc2ccc(Cl)cc2)CC1 -10.7% [this sample at 5 µg/mL], CC(C)CN1C(=O)/C(=C/c2ccco2)SC1=S 30.2% [this sample at 5 µg/mL], CC(C)C(C(=O)O)N1C(=O)/C(=C/c2ccc3c(c2)OCO3)SC1=S (stereo unspecified) -2% [this sample at 5 µg/mL], CC(C(=O)O)N1C(=O)/C(=C/c2ccc([N+](=O)[O-])cc2)SC1=S (stereo unspecified) 3.4% [this sample at 5 µg/mL], CC(C(=O)O)N1C(=O)/C(=C/c2ccc3c(c2)OCO3)SC1=S (stereo unspecified) 0.6% [this sample at 5 µg/mL], CCOC(=O)C1CCN(CCC(=O)Nc2cccc(Cl)c2)CC1 -3.9%, O=C(Cc1cccs1)Nc1nnc(Cc2ccc(F)cc2)s1 -11.3%, COc1ccc(Cc2nnc(NC(=O)c3cccs3)s2)cc1 -1.1%, O=C(NCCCN1CCOCC1)c1cccc(Cl)c1 -2.3% [this sample at 5 µg/mL], O=C(COc1ccc(Cl)cc1Cl)Nc1ccc(NC(=O)COc2ccc(Cl)cc2Cl)cc1 -4.1% [this sample at 5 µg/mL], O=C(c1ccccc1[N+](=O)[O-])N1CCN(C/C=C/c2ccccc2)CC1 -10.3% [this sample at 5 µg/mL], CCOc1cc(/C=C2/SC(=S)N(CC)C2=O)ccc1OCc1ccccc1Cl 5% [this sample at 5 µg/mL], CCn1c2ccccc2c2nc3ccccc3nc21 40.1%, Cn1c2ccc(Cl)cc2c2nc3ccccc3nc21 -1.5%, Cc1cc(NC(=O)CSc2nnc(C3COc4ccccc4O3)o2)no1 (stereo unspecified) -5.5%, N#CC1=C(N)C(C#N)(C#N)C(c2cccnc2)C2CCCC=C12 (stereo unspecified) -10%, O=C1/C(=C/C=C/c2ccccc2)SC(=S)N1c1cccc(C(F)(F)F)c1 3.3% [this sample at 5 µg/mL], COC(=O)CN1C(=O)/C(=C\C=C\c2ccccc2)SC1=S 7.7% [this sample at 5 µg/mL], CCCN1C(=O)/C(=C/c2c(NCCCOC(C)C)nc3c(C)cccn3c2=O)SC1=S 38.4%, CCOCCCNc1nc2c(C)cccn2c(=O)c1/C=C1\SC(=S)N(CC(C)C)C1=O -4.7%, COc1ccc(/C=C/C(=O)CC(=O)C(Cl)(Cl)Cl)cc1 5.9% [this sample at 5 µg/mL], Cc1nnc(NC(=O)c2sc3nc(-c4cccs4)cc(C(F)(F)F)c3c2N)s1 3.5%, Cc1c(C(=O)Nc2nccs2)sc2nc(-c3cccs3)cc(C(F)(F)F)c12 33%, CC(=O)c1cccc(NS(=O)(=O)c2cc(OCC(N)=O)c(C)cc2Cl)c1 -4%, CCOC(=O)C1=C(C)N(CCOC)C(=O)/C1=C\c1sccc1C -1.6% [this sample at 5 µg/mL], Cc1cc(OCC(=O)O/N=C(\N)Cc2cccs2)ccc1Br -4.6%, CCSc1nnc(NC(=O)C(CC)(C(F)(F)F)C(F)(F)F)s1 -7.4%, CCSc1nnc(NC(=O)C(C)C)s1 -5.3%, Clc1ccc(CN2CCN(/N=C/c3ccc(Cl)c(Cl)c3)CC2)cc1 6% [this sample at 5 µg/mL], Cn1nnnc1SCC(=O)c1ccco1 23.3%, Cc1ccc2nc(CSc3nc(C)cc(C)c3C#N)[nH]c2c1 5.6%, Cc1ccc(NC2=Nc3ccccc3N3C2=Nc2c(c(C)nn2-c2ccccc2)C3c2ccc(O)c(O)c2)cc1 (stereo unspecified) 27.8%, Cc1nn(-c2ccccc2)c2c1C(c1ccc(O)c(O)c1)N1C(=N2)C(Nc2ccccc2)=Nc2ccccc21 (stereo unspecified) 23.4%, Cc1cccc(NC2=Nc3ccccc3N3C2=Nc2c(c(C)nn2-c2ccccc2)C3c2ccc(O)c(O)c2)c1 (stereo unspecified) 37%, Cc1ccc(N2C(=O)c3n[nH]c(C)c3C2c2cccnc2)cc1 (stereo unspecified) -11.4%
